# Reference: paper PMC4552634, “A New Set of Chemical Starting Points with Plasmodium falciparum Transmission-Blocking Potential for Antimalarial Drug Discovery” (PLoS ONE, 2015)
# About 3,200 (25%) of roughly 13,000 compounds showed an effect of 50% or more. The list shows a part of the results.
# Tested on: P. falciparum stage V gametocytes
# Design: BacTiter-Glo ATP luminescence viability of purified stage V gametocytes in 384-well plates, per cent inhibition versus DMSO
# Details: 48 h, 5 µM; inhibitor
row,Structure (SMILES),% Inhibition [%]
1,CN(CC(=O)Nc1ccc(F)cc1)C(=O)c1ccc(-c2ccc(F)cc2)o1 [TCMDC-125342],61.72
2,CCc1c(CCNCCc2cccc(CCNCCc3ccc(OC)c(OC)c3CC)c2)ccc(OC)c1OC [TCMDC-132056],108.6
3,COc1ccc(Nc2ccnc3cc(Cl)ccc23)cc1OC [TCMDC-124814],-70.18
4,O=C(NC1CC1)c1ccc(Nc2nccc(-c3c(-c4cccc(NC(=O)c5c(F)cccc5F)c4)nn4ccccc34)n2)cc1 [TCMDC-136002],-35.37
5,CC(=O)c1ccc(NC(=O)CSc2nc(-c3ccccc3Cl)ns2)cc1 [TCMDC-124545],-8.871
6,COc1ccc2nc(C)cc(NN=Cc3cccc([N+](=O)[O-])c3)c2c1 [TCMDC-123972],49.98
7,COc1ccc(Cl)cc1NC(=O)C(C)N1CCN(S(=O)(=O)c2ccccc2F)CC1 (centres unmarked) [TCMDC-123567],-51.26
8,Fc1c(CNCC2CCN(CC3CCCCC3)CC2)cccc1C(F)(F)F [TCMDC-141348],4.763
9,CCN(CCCN1CCCCC1)c1cc(C)nc(Nc2ccc(C)cc2Cl)n1 [TCMDC-132442],11.92
10,Nc1cccc(CNCc2ccc(-c3ccc(-c4nc5ccccc5[nH]4)s3)cc2)c1 [TCMDC-132927],-10.94
11,O=C(Nc1cccc(-c2ccc(-c3nc4cc(C(F)(F)F)ccc4[nH]3)s2)c1)c1ccncc1 [TCMDC-136960],-10.77
12,COc1ccc2ncc(Cl)c([C@H](O)CN3CCC(NCc4cc5c(cn4)OCCO5)CC3)c2c1 [TCMDC-135469],53.55
13,O=C(Nc1cccc(-c2cccc(-c3nc4ccc(C(F)(F)F)cc4[nH]3)c2)c1)c1ccc(=O)[nH]n1 [TCMDC-137031],-1.351
14,Cc1c(F)cc(C(=O)NC2CC2)cc1-c1ccc2c(cnn2S(=O)(=O)c2ccc(F)c(F)c2)c1 [TCMDC-135239],15.38
15,Cc1ccc(-c2cc(C(=O)Nc3ccc(S(=O)(=O)N4CCCCC4)cc3)[nH]n2)c(O)c1 [TCMDC-124305],-41.04
16,COc1cccc(C2(c3cccc(OC)c3)N=C(N)N(CCCc3ccccc3)C2=O)c1 [TCMDC-136492],-28.16
17,O=C(NC1CC1)c1ccc(N2CCN(Cc3ccc(Cl)cc3)CC2)nc1 [TCMDC-134579],-1.025
